Compounds without any hit were thinned out: in the full panel of roughly 79,000, 15% have a hit. Unmarked numbers belong to inactive results. Activity calls are given as the source filed them. Rule as the data show it: active = growth inhibition above about 70%; inactive = the rest.
Key:
[1] = NCI Yeast Anticancer Drug Screen. Data for the rad50 strain (AID 155);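 also: 0% = growth of vehicle-only cultures of the same strain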; details: S. cerevisiae rad50 strain growth inhibition; at 50.0 µM; hits give high values
Method in brief: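 Vehicle-treated cultures provide the reference for the growth inhibition reported for compound-exposed, repair-deficient yeast.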

[2] = NCI Yeast Anticancer Drug Screen. Data for the mec2-1 strain (AID 157); details: S. cerevisiae mec2-1 strain, at 50.0 µM, hits give high values
Method in brief: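 Vehicle-treated cultures served as reference for growth inhibition of compound-exposed mec2-1 yeast.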

[3] = NCI Yeast Anticancer Drug Screen. Data for the sgs1 mgt1 strain (AID 161);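 also: 0% = growth of cultures given vehicle only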; details: S. cerevisiae sgs1 mgt1 strain, at 50.0 µM, hits give high values
Method in brief: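 Read-out: growth inhibition vs vehicle controls. Cells: mutant yeast strain deficient in DNA damage repair.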

[4] = NCI Yeast Anticancer Drug Screen. Data for the cln2 rad14 strain (AID 165);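 also: 0% = growth equal to vehicle treated cultures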; details: S. cerevisiae cln2 rad14 strain, at 50.0 µM, hits give high values
Method in brief: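 Each compound was tested on cln2 rad14 yeast. Inhibition of growth was calculated against vehicle-exposed controls.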

[5] = NCI Yeast Anticancer Drug Screen. Data for the bub3 strain (AID 167); details: S. cerevisiae bub3 mutant strain, at 50.0 µM, hits give high values
Method in brief: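 Mutant yeast screening strain plus compound; vehicle-treated cultures serve as the 0% inhibition reference.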

[6] = NCI Yeast Anticancer Drug Screen. Data for the mlh1 rad18 strain (AID 175); details: S. cerevisiae mlh1 rad18 strain growth inhibition; at 50.0 µM; hits give high values
Method in brief: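 Vehicle-treated cultures served as the reference for growth inhibition in a yeast strain carrying DNA damage repair alterations exposed to each compound.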

Cc1ccc(Cl)c(NC(=O)COc2ccc(Cl)cc2)c1
growth inhibition [1]: -1.2% | growth inhibition [2]: 28.3% | growth inhibition [3]: 22.3% | growth inhibition [4]: -6.6% | growth inhibition [5]: 32.7% | growth inhibition [6]: 26.4%

CC(C)(C)NC(=S)NC1CC2CC1C1Cc3ccccc3C21 (stereo not given)
growth inhibition [1]: 20.6% | growth inhibition [2]: -1.45% | growth inhibition [3]: 22.9% | growth inhibition [4]: -37.5% | growth inhibition [5]: 5.8% | growth inhibition [6]: 1.9%

O=C1C(=Cc2ccco2)C(=O)C2CCCCC12 (stereo not given)
growth inhibition [1]: 6.8% | growth inhibition [2]: -9% | growth inhibition [3]: -10.8% | growth inhibition [4]: 13% | growth inhibition [5]: 2.4% | growth inhibition [6]: 13.6%

c1ccc(-c2nnc(-c3ccccn3)c3c2C[C@@H]2C[C@@H]4Cc5c(-c6ccccn6)nnc(-c6ccccn6)c5[C@@H]4[C@H]32)nc1
growth inhibition [1]: -4.95% | growth inhibition [2]: 0.1% | growth inhibition [3]: -16.4% | growth inhibition [4]: 9.25% | growth inhibition [5]: 10.3% | growth inhibition [6]: -17.4%

O=c1ccc2c(O)c([N+](=O)[O-])cc([N+](=O)[O-])c2[nH]1
growth inhibition [1]: 10% | growth inhibition [2]: -15.7% | growth inhibition [3]: 3.15% | growth inhibition [4]: 8.85% | growth inhibition [5]: 6.3% | growth inhibition [6]: 20.2%

CC(C)c1ccccc1N1C(=O)CC(Sc2ccccc2N)C1=O (stereo not given)
growth inhibition [1]: -5.45% | growth inhibition [2]: -12.8% | growth inhibition [3]: -9.25% | growth inhibition [4]: -28.6% | growth inhibition [5]: 0.15% | growth inhibition [6]: 3.8%

Cc1cccc(OS(=O)(=O)c2ccccc2)c1
growth inhibition [1]: 34.6% | growth inhibition [2]: 16.2% | growth inhibition [3]: 36% | growth inhibition [4]: 8.1% | growth inhibition [5]: -6.65% | growth inhibition [6]: 24.8%

COc1ccc(C2OC3=C(Nc4ccc(Cl)cc4N3)C2=O)cc1 (stereo not given)
growth inhibition [1]: -1.9% | growth inhibition [2]: 0.3% | growth inhibition [3]: 6.65% | growth inhibition [4]: 9.4% | growth inhibition [5]: -9.3% | growth inhibition [6]: 14.9%

COc1ccccc1-n1c(O)c(N=Nc2ccccc2)c(=O)n(-c2ccc(C)cc2)c1=S
growth inhibition [1]: 38.3% | growth inhibition [2]: -8.95% | growth inhibition [3]: 66.8% | growth inhibition [4]: -10.8% | growth inhibition [5]: -2.2% | growth inhibition [6]: 12.8%

CCC1CN2CCc3cc(OC)c(OC)cc3C2CC1C#N (stereo not given)
growth inhibition [1]: 15.4% | growth inhibition [2]: 9.2% | growth inhibition [3]: 23.8% | growth inhibition [4]: 21.1% | growth inhibition [5]: 12.1% | growth inhibition [6]: 23.1%

CCCCCCCCCC(=O)OCC1OC(n2cc(F)c(=O)[nH]c2=O)C(NC(=O)OCc2ccccc2)C(OC(=O)CCCCCCCCC)C1O (stereo not given)
growth inhibition [1]: -5.9% | growth inhibition [2]: -10.2% | growth inhibition [3]: -11.8% | growth inhibition [4]: 6.9% | growth inhibition [5]: -0.35% | growth inhibition [6]: -21%

Cn1c(=O)oc2cc(C(=O)CN3CCN(Cc4ccc5c(c4)OCO5)CC3)c(Cl)cc21
growth inhibition [1]: 29.5% | growth inhibition [2]: 26.4% | growth inhibition [3]: 61.8% | growth inhibition [4]: 26.1% | growth inhibition [5]: 53.4% | growth inhibition [6]: 23.1%

CC(=O)OCC1OC(n2cnc(Br)c2[N+](=O)[O-])C(OC(C)=O)C1OC(C)=O (stereo not given)
growth inhibition [1]: 30.6% | growth inhibition [2]: 3.4% | growth inhibition [3]: 17% | growth inhibition [4]: 14.5% | growth inhibition [5]: 0.65% | growth inhibition [6]: 2.75%

Cc1nc([N+](=O)[O-])cn1CC(Cl)Cn1cc([N+](=O)[O-])nc1C
growth inhibition [1]: -4.65% | growth inhibition [2]: -12.4% | growth inhibition [3]: -18.7% | growth inhibition [4]: 9.7% | growth inhibition [5]: -25.1% | growth inhibition [6]: 14.2%

COC(=O)c1c(C(=O)Nc2ccc(Cl)cc2)c(C)n(NC(N)=O)c1C
growth inhibition [1]: -6.45% | growth inhibition [2]: 8.8% | growth inhibition [3]: 6.9% | growth inhibition [4]: -45.5% | growth inhibition [5]: 1.15% | growth inhibition [6]: 3.95%

CCOC(=O)NC(=O)c1cn(CC(=O)NCC(=O)NCC(=O)NCCCN2CCN(CCCNC(=O)CNC(=O)CNC(=O)Cn3cc(C(=O)NC(=O)OCC)c(=O)[nH]c3=O)CC2)c(=O)[nH]c1=O
growth inhibition [1]: -5% | growth inhibition [2]: 2.4% | growth inhibition [3]: -6.85% | growth inhibition [4]: -23.2% | growth inhibition [5]: -1.05% | growth inhibition [6]: -15.8%

CC(=O)CC(=O)Nc1ccc(Cc2ccc(NC(C)=O)cc2)cc1
growth inhibition [1]: 8.3% | growth inhibition [2]: 9.8% | growth inhibition [3]: 10% | growth inhibition [4]: 5.55% | growth inhibition [5]: 2.8% | growth inhibition [6]: 21.8%

CC1=NN(C(=O)CC(=O)NC(=O)CC(=O)Nc2ccccc2F)C(=O)C1N=Nc1ccc([N+](=O)[O-])cc1 (stereo not given)
growth inhibition [1]: 20.5% | growth inhibition [2]: 22.6% | growth inhibition [3]: 30% | growth inhibition [4]: 16.3% | growth inhibition [5]: 12.1% | growth inhibition [6]: 8.2%

CSc1nc2c(nc(N)n2C2OCC(O)C(O)C2O)c(=O)[nH]1 (stereo not given)
growth inhibition [1]: -19.2% | growth inhibition [2]: -5.2% | growth inhibition [3]: -12.5% | growth inhibition [4]: -15% | growth inhibition [5]: -5.65% | growth inhibition [6]: -29.2%

CCCCCCCCCCCCCCCCCCN(C)CC(COC)OP(=O)([O-])OCC[N+](C)(C)C (stereo not given)
growth inhibition [1]: 22.6% | growth inhibition [2]: 14.3% | growth inhibition [3]: 15.1% | growth inhibition [4]: -3.45% | growth inhibition [5]: 0.25% | growth inhibition [6]: 24.9%

CC(C)(C)c1cc(C(=S)N2CCN(C(=S)c3cc(C(C)(C)C)c(O)c(C(C)(C)C)c3)CC2)cc(C(C)(C)C)c1O
growth inhibition [1]: 4.05% | growth inhibition [2]: -10.7% | growth inhibition [3]: -10.9% | growth inhibition [4]: -48.5% | growth inhibition [5]: 2.45% | growth inhibition [6]: -16.9%

O=C1NC(Cc2c[nH]c3ccccc23)C(=O)N2CCCC12 (stereo not given)
growth inhibition [1]: -4.85% | growth inhibition [2]: 1% | growth inhibition [3]: -7% | growth inhibition [4]: -6.5% | growth inhibition [5]: -6.3% | growth inhibition [6]: 8.85%

CC(C)NC(=O)OCc1cn2c(c1COC(=O)NC(C)C)CCC2
growth inhibition [1]: 20.4% | growth inhibition [2]: 12.8% | growth inhibition [3]: 36% | growth inhibition [4]: 22.4% | growth inhibition [5]: 14.2% | growth inhibition [6]: 35%

Cc1ccc(S(=O)(=O)/N=[N+](\[O-])c2ccc(N(C)C)cc2)cc1
growth inhibition [1]: -32.4% | growth inhibition [2]: -3.35% | growth inhibition [3]: -7.55% | growth inhibition [4]: -35.7% | growth inhibition [5]: -7.8% | growth inhibition [6]: -3.35%

NCc1ccc(S(=O)(=O)Nc2cc(Br)cc(Br)c2)cc1
growth inhibition [1]: 16.4% | growth inhibition [2]: 14.8% | growth inhibition [3]: 30.2% | growth inhibition [4]: 35.1% | growth inhibition [5]: 12% | growth inhibition [6]: 30.4%

Clc1nc(C(Cl)Cl)nc2ccccc12
growth inhibition [1]: 9.65% | growth inhibition [2]: 10.8% | growth inhibition [3]: 14.2% | growth inhibition [4]: 2.9% | growth inhibition [5]: 16.1% | growth inhibition [6]: 12.4%

CC(=O)Oc1ccc(C(C)(C)C)cc1C
growth inhibition [1]: 6.05% | growth inhibition [2]: -10.1% | growth inhibition [3]: -9.45% | growth inhibition [4]: -6.85% | growth inhibition [5]: 0.35% | growth inhibition [6]: -21.1%

O=c1oc2ccccc2[n+]([O-])c1-c1ccccc1
growth inhibition [1]: -9.9% | growth inhibition [2]: -10.8% | growth inhibition [3]: -9.35% | growth inhibition [4]: 16.9% | growth inhibition [5]: -18.8% | growth inhibition [6]: -17.9%

NNC(=O)CCCCCCO
growth inhibition [1]: 5.3% | growth inhibition [2]: 16.3% | growth inhibition [3]: 10.1% | growth inhibition [4]: 27.6% | growth inhibition [5]: 18.3% | growth inhibition [6]: 7.45%

CCCCCCCC/C=C\CCCCCCCC(=O)OC(C)CC(=O)N(C)C (stereo not given)
growth inhibition [1]: -18.1% | growth inhibition [2]: -23.4% | growth inhibition [3]: 10.6% | growth inhibition [4]: -6.55% | growth inhibition [5]: -11.6% | growth inhibition [6]: 3.95%

COC(=O)Cc1c(-c2[nH]c3ccccc3c2CC(=O)OC)[nH]c2ccccc12
growth inhibition [1]: 13.9% | growth inhibition [2]: 7.45% | growth inhibition [3]: 6% | growth inhibition [4]: -17.4% | growth inhibition [5]: 3.85% | growth inhibition [6]: -20.8%

O=C(c1ccccc1)c1ccccc1
growth inhibition [1]: 23.9% | growth inhibition [2]: 2.35% | growth inhibition [3]: -13.2% | growth inhibition [4]: -16.8% | growth inhibition [5]: 14.3% | growth inhibition [6]: 14.1%

CC(=O)Nc1ccc(/C=N/Nc2nc3ccccc3s2)cc1
growth inhibition [1]: -10.3% | growth inhibition [2]: -11% | growth inhibition [3]: -5% | growth inhibition [4]: -50.4% | growth inhibition [5]: 1.9% | growth inhibition [6]: 31.1%

CC(=O)N(C)c1cccc2ccccc12
growth inhibition [1]: 17.9% | growth inhibition [2]: -1.35% | growth inhibition [3]: 9.85% | growth inhibition [4]: -4.65% | growth inhibition [5]: 6.75% | growth inhibition [6]: 5.2%

CSC(=S)Nc1nc2ccc(C)cc2s1
growth inhibition [1]: 21.4% | growth inhibition [2]: 0.4% | growth inhibition [3]: -2.95% | growth inhibition [4]: -15% | growth inhibition [5]: 11.3% | growth inhibition [6]: -14.8%

CC(C)C1NC(=O)c2ccccc2S1 (stereo not given)
growth inhibition [1]: 27.8% | growth inhibition [2]: -15.9% | growth inhibition [3]: -3.55% | growth inhibition [4]: 26.1% | growth inhibition [5]: 10.7% | growth inhibition [6]: 44%

Cc1cc(Cl)c(Cl)cc1NC(=O)C(Br)C(Br)c1ccccc1 (stereo not given)
growth inhibition [1]: 75.8% (active) | growth inhibition [2]: 71.3% (active) | growth inhibition [3]: 74.3% (active) | growth inhibition [4]: 68.7% | growth inhibition [5]: 78.5% (active) | growth inhibition [6]: 82.2% (active)

FC(F)(F)c1nn2c(c(-c3ccccc3)c(-c3ccccc3)c3ccccc32)c1C(F)(F)F
growth inhibition [1]: 32.9% | growth inhibition [2]: 11.2% | growth inhibition [3]: 28.9% | growth inhibition [4]: 25.6% | growth inhibition [5]: -4.4% | growth inhibition [6]: 31.8%

CCN(CC)CCn1c(C(C)(C)C)nc2ccccc21
growth inhibition [1]: -9.15% | growth inhibition [2]: -20.8% | growth inhibition [3]: -24.1% | growth inhibition [4]: -6.25% | growth inhibition [5]: -15.8% | growth inhibition [6]: -10.9%

O=C(O)c1c(Br)c(Br)c(Br)c(Br)c1C(=O)Nc1ccc(Cl)c(Cl)c1
growth inhibition [1]: -1.05% | growth inhibition [2]: 5.15% | growth inhibition [3]: -0.75% | growth inhibition [4]: -11.1% | growth inhibition [5]: 0% | growth inhibition [6]: -21%
